MCF10A rereplic = inducers of DNA re-replication in MCF 10A breast cells; 350,000 compounds, 2.9% hits; MCF 10A DNA re-replication, Hoechst nuclear intensity, 48 h; Potency, µM (series often up to 46.1 µM), for the others: at the top dose activity, positive = re-replication, usual class: activators; note: potency is the fitted concentration of half-maximal effect; % of control where 0% means no effect; nearly all actives have a fitted effect of over 50% in size
IL-1B inflam inh = blocks inflammasome-driven IL-1 beta release; THP-1 LPS/ATP IL-1B secretion, AlphaLISA, 16 h; hits give low values; AID 743279; activity change, % at 57.5 µM; 360,000 compounds, 4.7% hits; in the data active = activity change below about -50%; inconclusive = mostly about -30% to -49%; note: % is set by controls: 0 for no effect and ±100 for the full control effect
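THP-1 cells pretreated 1 hr with compounds (up to 57.5 uM final), then stimulated with LPS (250 ng/mL final) plus ATP (1.25 mM final); secreted IL-1B measured by AlphaLISA after 16 hr, decreased signal indicating inhibition.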
DT40 TDP1 CPT = DT40-hTDP1 cell growth loss with CPT; chicken DT40 Tdp1-/-;hTDP1 cells + 20 nM CPT, ATP luminescence, 48 h; Potency, µM (highest dose often 46.2 µM), for the others: top-dose activity change, negative = growth inhibition, actives largely listed as inhibitors; 420,000 compounds, 12% hits; note: potency is the fitted concentration of half-maximal effect; % is set by controls: 0 for no effect and ±100 for the full control effect; nearly all actives have a fitted effect of over 55% in size
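Chicken DT40 Tdp1-/- cells stably complemented with human TDP1 were seeded at 400 cells/well in medium containing 20 nM camptothecin, exposed to pin-transferred compounds, and grown at 37 °C for at least 48 hr. Viability was read as ATP luminescence.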
SW480 rerep = inducers of DNA re-replication in SW480 colon cancer cells | Potency, µM (highest dose often 46.1 µM), for inactives: at the top dose re-replication activation, usual class: activators | SW480 DNA re-replication, Hoechst DNA content imaging, 48 h | 340,000 compounds, 1.8% hits; note: potency is the fitted concentration of half-maximal effect; % of control where 0% means no effect; nearly all actives have a fitted effect of over 55% in size
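Image-based read-out: total Hoechst fluorescence of nuclei (405 nm excitation, 500-530 nm emission), with hits raising the fraction of high-intensity nuclei. SW480 colon cells incubated 48 hr with compounds at 37 C.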
DT40 TDP1 no CPT = qHTS for Inhibitors of human tyrosyl-DNA phosphodiesterase 1 (TDP1): qHTS in cells in absence of CPT; DT40 Tdp1-/- hTDP1 cells, no CPT, ATP luminescence, 48 h; 420,000 compounds, 15% hits; Potency, µM (highest dose often 46.2 µM), for the others: at the highest dose activity change, negative = growth inhibition, usual class: inhibitors; AID 686978, 2013; note: potency is the fitted concentration of half-maximal effect; % is set by controls: 0 for no effect and ±100 for the full control effect; nearly all actives have a fitted effect of over 55% in size
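Cells were dispensed at 400 per well, compounds added by pin tool, plates incubated ≥48 hr at 37 °C, then CellTiter-Glo added for 30 min at room temperature before luminescence reading. Line: DT40 Tdp1-/- complemented with hTDP1; camptothecin omitted.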
Chronic BCR inh = inhibitors of chronic active B-cell receptor signaling. Potency, µM (doses to about 46.1 µM), without a hit: at the top dose activity change, negative = inhibition, actives largely listed as inhibitors. ABC-DLBCL IkBa-CBG/CBR reporter, luminescence ratio, 4 h. 340,000 compounds, 0.05% hits; active = well fitted inhibition curve with a large enough effect in the signal ratio, with a control signal flat, not every such curve was filed as active; inconclusive = small, poorly fitted or top-dose-only effect, or effect the other way, or a change in a side signal; the % refers to the signal ratio;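 note: potency is the fitted concentration of half-maximal effect; plate controls were basal doxycycline-induced cells for no effect and cells given 10 µM MG132 for full effect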
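TMD8 human ABC-DLBCL cells with doxycycline-inducible IκBα–green luciferase fusion and unfused red luciferase, in 0.5% FBS medium; compounds up to 46 uM, 4 h at 37C. Green/red luminescence ratio, filter-overlap corrected, fitted to concentration-response curves.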
Active calls of the source: *; i = inactive; ? = inconclusive; · = not tested or not shown; [ ] = another dose, or the depositor's remark. An excerpt weighted towards active compounds, which were near 19% of everything screened. Unless noted, calls come from the whole dose curve; as a rule, active = well fitted curve in the direction sought with a large enough effect; inconclusive = small, poorly fitted or top-dose-only effect, or another doubt; inactive = no such curve, though single readings can be large; an effect the other way counts as inactive or inconclusive.

SMILES	MCF10A rereplic	IL-1B inflam inh	DT40 TDP1 CPT	SW480 rerep	DT40 TDP1 no CPT	Chronic BCR inh
COc1ccc(OC)c(C2C3=C(COC3=O)Nc3cc4c(cc32)OCO4)c1 (centres undefined)	0.26µM*	50	0.16µM*	0.15µM*	0.15µM*	?
CN(/N=C/c1cc(Cl)ccc1O)C1=NS(=O)(=O)c2ccccc21	17%	-14	16µM*	-6%	18µM*	?
CCc1nc(SCc2cc(=O)[nH]c3ccccc23)c2c(C)c(C)sc2n1	-2%	-1	-8%	-1%	28%	·
CCOc1ccc(-n2c(=O)c3c(C)c(C)sc3n(Cc3ccc(C(C)(C)C)cc3)c2=O)cc1	·	·	21µM*	·	?	·
CCCCCC(=O)N1C[C@@H](n2cc(-c3ccc(F)cc3)nn2)[C@H](O)C[C@@H]1c1ccc(OC)cc1	·	-29	?	·	?	·
Cn1nc(C(C)(C)C)cc1C(=O)N1CCC(C)(C(=O)NS(=O)(=O)C2CC2)C1 (centres undefined)	·	5	-19%	·	-16%	·
O=C1[C@H](Cc2ccccc2)NCCCC[C@H](c2ccco2)N1Cc1ccccc1	?	-22	13µM*	?	21µM*	·
COc1cc([N+](=O)[O-])ccc1NC(=O)COC(=O)c1ccc(NC(N)=O)cc1	5%	23	11%	-15%	-19%	?
COc1ccc(CCNC(=O)CCCCn2c(=O)c3ccccc3n(Cc3ccc(Cl)cc3)c2=O)cc1OC	·	·	23µM*	·	?	·
Cc1ccc(S(=O)(=O)N(C)Cc2ccc(C(=O)N/N=C/c3ccc(OC(F)F)cc3OC(F)F)cc2)cc1	-12%	7	?	-3%	23µM*	0%
O=C(O)CSc1nc2c(c(C(F)(F)F)n1)CCc1ccccc1-2	6%	11	-6%	?	-9%	17%
O=C(NC1CCN(Cc2ccc(Cl)cc2Cl)CC1)c1ccccc1	9%	-50*	21µM*	0%	18µM*	-5%
Cc1nc2ccc([N+](=O)[O-])cc2c(=O)n1Cc1ccc([N+](=O)[O-])cc1	2%	2	?	?	?	6%
Cc1cc2c(cc1S(=O)(=O)Nc1ccc(F)cc1)n(C)c(=O)c(=O)n2C	4%	18	9%	-15%	-4%	-4%
COc1ccc(CCNC(=O)CCCCn2c(=O)c3ccccc3n(Cc3ccc(F)cc3Cl)c2=O)cc1OC	·	·	21µM*	·	6.5µM*	·
Oc1ccccc1-c1n[nH]c(-c2ccccc2O)n1	?	-3	3.7µM*	?	5.2µM*	·
CC1(C(=O)Nc2ccc3c(c2)OCO3)CCN1Cc1ccccc1OC(F)F (centres undefined)	·	-67*	?	·	?	·
Cc1cc(C)cc(NS(=O)(=O)c2ccc(NC(=S)NC(=O)c3ccc(Br)o3)cc2)c1	-6%	-8	16µM*	4%	16µM*	11%
COc1cccc(NC(=O)CCc2c(C)nc3ncnn3c2C)c1	·	·	13%	·	-5%	·
Cc1cccc(NC(=O)C2CCC(CNS(=O)(=O)c3csc(C(N)=O)c3)CC2)c1C (centres undefined)	·	·	-15%	·	17%	·
CCCCCCCCCC(=O)N/N=C/c1ccc(C)s1	16µM*	24	?	?	?	3%
CC1(C(=O)Nc2ccc3c(c2)OCO3)CC1(Cl)Cl (centres undefined)	3%	-8	-2%	-5%	20%	6%
COc1cccc(-c2nn(Cc3ccccc3)cc2CO)c1	-1%	2	0%	-9%	-32%	15%
Cc1ccc(S(=O)(=O)N2CCN(c3nc(-n4ccnc4)nc4ccccc34)CC2)cc1	·	·	-17%	·	-17%	·
Cc1cccc(OCC(=O)NCc2ccccc2)c1	-2%	-3	1%	4%	-5%	-1%
SMILES	MCF10A rereplic	IL-1B inflam inh	DT40 TDP1 CPT	SW480 rerep	DT40 TDP1 no CPT	Chronic BCR inh
OCc1cn(-c2ccccc2)nc1-c1ccc(-c2nn(-c3ccccc3)cc2CO)cc1	-12%	-15	?	17%	10µM*	0%
COc1ccc(CNC(=O)[C@@H](NC(=O)C2CCN(C(=O)[C@@H](N)CCSC)CC2)C(C)C)cc1	5%	2	3%	-36%	-2%	-21%
COC(=O)C[C@H]1C[C@H]2c3cc(NC(=O)C4CCOCC4)ccc3O[C@H]2[C@@H](CO)O1	·	11	-2%	·	2%	·
COc1ccc(C(=O)N2C=Cc3ccccc3C2C#N)cc1 (centres undefined)	·	9	0%	·	-24%	·
CC(C(=O)N1CCN(c2ccccc2)CC1)c1ccc([N+](=O)[O-])cc1 (centres undefined)	0%	-13	-25%	-6%	-30%	-5%
Cc1cccc(C(C)C)c1NC(=O)Cn1c(=O)oc2cc(S(=O)(=O)N3CCCC3)ccc21	·	·	18µM*	·	15µM*	·
COc1ccc(CN(C)C(=O)c2cccc(NC(=O)CC3SC(N4CCCCC4)=NC3=O)c2)c(OC)c1 (centres undefined)	?	-55*	5.2µM*	6.5µM*	5.2µM*	·
COc1ccccc1N1CCN(C(C)C(=O)Nc2ccc(S(=O)(=O)N3CCOCC3)cc2)CC1 (centres undefined)	-6%	11	?	-4%	13µM*	?
O=C(NC1CCN(Cc2ccccc2)CC1)c1cc(S(=O)(=O)Nc2ccc(F)cc2)ccc1Cl	15%	-69*	23µM*	0%	15µM*	1%
O=C(Cc1cccs1)Nc1ccc(-c2nnc(-c3ccccc3)o2)cc1	-3%	0	-21%	-3%	-30%	·
COc1ccc(C(NC(=O)C2CCN(CCOc3ccc(Cl)cc3Cl)CC2)c2cccs2)cc1 (centres undefined)	·	-21	?	·	16µM*	·
COCCNC(=O)C1(C)CCN(Cc2ccc3ccccc3c2Br)C1 (centres undefined)	·	35	29µM*	·	10µM*	·
CCCCCCCn1c2c(c(=N)c3ccccc31)CCC2	?	?	0.52µM*	?	0.58µM*	?
